# Assay results reported in PubChem BioAssay (NCI).
# This is part of a sample that, as a whole, favours compounds with a hit. Of some 83,000 tested, about 20% had one in any assay.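 Interpretation: 100, growth as untreated; towards 0, rising growth inhibition; 0, no net growth; 0 to -100, cell death. Compounds scoring below 10 were considered active.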 Values without a mark were called inactive. Activity calls are given as the source filed them.
# What was measured:
# Test in all cases: NCI-60 one-dose screen, 48 h (100 = growth as untreated, 0 = no growth, -100 = all killed)
# SK-MEL-2 melanoma = conditions: 10 µM unless noted
# EKVX NSCLC = conditions: 10 µM unless noted
# SN12C renal = conditions: 10 µM unless noted
# UO-31 renal = conditions: 10 µM unless noted
# TK-10 renal = conditions: 10 µM unless noted
# ACHN renal = conditions: 10 µM unless noted
# A498 renal = conditions: 10 µM
# CCRF-CEM leukemia = conditions: 10 µM unless noted
# MOLT-4 leukemia = conditions: 10 µM unless noted
# SR leukemia = conditions: 10 µM unless noted
# RPMI-8226 leukemia = conditions: 10 µM unless noted
# OVCAR-8 ovarian = conditions: 10 µM unless noted
# OVCAR-5 ovarian = conditions: 10 µM unless noted
# OVCAR-4 ovarian = conditions: 10 µM unless noted
# SK-OV-3 ovarian = conditions: 10 µM unless noted
# IGROV1 ovarian = conditions: 10 µM unless noted
# OVCAR-3 ovarian = conditions: 10 µM unless noted
# HS 578T breast = conditions: 10 µM unless noted
# HL-60(TB) leukemia = conditions: 10 µM unless noted
SMILES,growth (SK-MEL-2 melanoma),growth (EKVX NSCLC),growth (SN12C renal),growth (UO-31 renal),growth (TK-10 renal),growth (ACHN renal),growth (A498 renal),growth (CCRF-CEM leukemia),growth (MOLT-4 leukemia),growth (SR leukemia),growth (RPMI-8226 leukemia),growth (OVCAR-8 ovarian),growth (OVCAR-5 ovarian),growth (OVCAR-4 ovarian),growth (SK-OV-3 ovarian),growth (IGROV1 ovarian),growth (OVCAR-3 ovarian),growth (HS 578T breast),growth (HL-60(TB) leukemia)
N#C[Se]CCN1C(=O)c2ccccc2C1=O,43.7%,33.8%,64.4%,15.9%,15.3%,63.2%,-12.5% (active),21.1%,17.4%,27.7%,59.5%,30.3%,41.4%,67.4%,56.4%,26.1%,39.2%,21.9%,–
Cn1cc(-c2csc(-c3cn(CCN4CCOCC4)c4ccc(F)cc34)n2)c2cccnc21,15.8%,37.5%,61.4%,11%,55.7%,17.7%,68.1%,12.4%,4.03% (active),33.7%,0.0619% (active),4.93% (active),75.3%,30.5%,78.7%,21%,32.3%,60.4%,–
CC1=C(CCCNS(C)(=O)=O)C2=C(C)C3(CC3)[C@@](C)(O)C(=O)C2=C1,-44.7% (active),1.61% (active),8.84% (active),-32.6% (active),-14.9% (active),-23.6% (active),-43.2% (active),90.9%,–,92.8%,97%,6.9% (active),2.82% (active),-12.1% (active),-18% (active),-2.43% (active),-12.7% (active),57.9%,14%
COC(=O)CC[C@H](Cc1ccccc1)NC(=O)c1csc([C@@H](C[C@H](C(C)C)N(C)C(=O)[C@@H](NC(=O)[C@H]2CCCCN2C)C(C)C)OC(C)=O)n1,54.1%,44.1%,43.8%,49.7%,42.5%,23.9%,5.63% (active),19.8%,9.45% (active),13.9%,37.3%,28.1%,76.2%,–,35.4%,15.3%,-3.19% (active),38.2%,4.63% (active)
CCOP(=O)(Cc1ccc(C#N)cc1)OCC,92.3%,105%,97%,99.2%,93.4%,110%,98%,99.3%,94.8%,89%,103%,94.3%,106%,104%,102%,118%,110%,105%,–
CCCCN1CCCC[C@@H]1C(=O)N[C@H](C(=O)N(C)[C@H](C[C@@H](OC(C)=O)c1nc(C(=O)NC2CCC(C(=O)OC)CC2)cs1)C(C)C)C(C)C (some centres undefined),35.5%,34.8%,46.3%,52.8%,55.6%,54.8%,22.3%,5.58% (active),19.2%,20.4%,16.8%,24.6%,57%,52.2%,23.9%,39.5%,-29.5% (active),14.5%,-30.4% (active)
CCCCCSC1C2C(=O)C(Br)=CC13CCNc1c(O)c4c5c(c13)=[N+]2CCC=5C=N4 (centres undefined),-54.8% (active),-56.1% (active),-61.9% (active),-66.9% (active),-52.4% (active),-90.2% (active),12.2%,-13.5% (active),-45.5% (active),-14.1% (active),-17% (active),-30.2% (active),-55.2% (active),-88.6% (active),-2.42% (active),-64.6% (active),-79.5% (active),4.01% (active),-40.8% (active)
CC(=O)Oc1ccccc1C(=O)NCCC[Se]C#N,44.3%,44.5%,-17.3% (active),-37.8% (active),-65.7% (active),6.63% (active),-2.68% (active),22.9%,10.7%,–,91.1%,-13.9% (active),83.3%,–,32.6%,10.8%,-5.3% (active),17.1%,5.1% (active)
Nc1nc([Se])c2ncn(C3OC(CO)C(O)C3O)c2n1 (centres undefined),104%,62.9%,94.7%,84.9%,59.6%,84.3%,95.3%,16.3%,7.08% (active),–,23.9%,55.8%,60.8%,79.5%,77.7%,–,104%,75.4%,41.7%
CCOP(=O)(NC[C@H]1O[C@](O)(CO)[C@@H](O)[C@@H]1O)OCC,98.4%,91.4%,100%,69.9%,97.2%,103%,99.9%,101%,95.9%,97.1%,101%,103%,112%,103%,87.6%,94.5%,103%,96.4%,–
Cc1c2cc(Cl)c3ccccc3c2c[n+]2ccccc12,-16.6% (active),43.2%,-19.4% (active),62%,93.3%,92.2%,90.2%,35.5%,1.48% (active),-11.7% (active),–,-1.69% (active),77.6%,30.3%,66.6%,19.9%,4.55% (active),-33.2% (active),62.3%
CCN(CCO)C(Cc1ccccc1)c1ccccc1 (centres undefined),105%,96.5%,102%,94%,101%,108%,96.3%,2.74% (active),–,116%,98.9%,109%,93%,102%,110%,97.4%,109%,105%,111%
CCCC[C@H](NC(=O)[C@H]1CCCCN1C)C(=O)N(C)[C@H](C[C@@H](OC(C)=O)c1nc(C(=O)N[C@@H](Cc2ccccc2)C[C@H](C)C(=O)OCC)cs1)C(C)C,11.8%,47.8%,23.9%,31.9%,-7.07% (active),13.5%,-11.9% (active),8.81% (active),12.7%,4.92% (active),10.7%,21%,36.2%,49.5%,-6.08% (active),24.4%,3.86% (active),12.1%,-25.7% (active)
CC1=C(CCCOC(=O)CN)C2=C(C)C3(CC3)[C@@](C)(O)C(=O)C2=C1,102%,95.8%,81.3%,73.3%,102%,97.4%,94.7%,81.1%,–,94.7%,88.8%,73.8%,114%,85%,51.3%,32.8%,101%,93.9%,75.2%
CC1(C)N=C(N)N=C(N)N1c1ccc(CCC(=O)Nc2ccc(S(=O)(=O)F)cc2)c(Cl)c1,48.5%,55.1%,28.9%,93.1%,42.4%,47.9%,34.8%,44.9%,33%,6.43% (active),–,-11.8% (active),29%,52.9%,64.5%,-43.3% (active),58.9%,59.9%,18.3%
O=C1C2CC=CCC2C(=O)N1SC(Cl)(Cl)Cl (centres undefined),122%,121%,97.4%,4.07% (active),115%,72.3%,139%,21.6%,36.3%,41.5%,33.1%,102%,111%,99.9%,–,31.7%,76.8%,160%,46.2%
